FPR ligand – human FPR ligand, with FPRL1 counter-screen; actives 0.74% (n = 24,000); P21462; inhibition, % (test concentration not listed); FPR-expressing cells, fluorescent ligand binding, flow cytometry; AID 440
Target sequence (P21462 whole entry, looked up): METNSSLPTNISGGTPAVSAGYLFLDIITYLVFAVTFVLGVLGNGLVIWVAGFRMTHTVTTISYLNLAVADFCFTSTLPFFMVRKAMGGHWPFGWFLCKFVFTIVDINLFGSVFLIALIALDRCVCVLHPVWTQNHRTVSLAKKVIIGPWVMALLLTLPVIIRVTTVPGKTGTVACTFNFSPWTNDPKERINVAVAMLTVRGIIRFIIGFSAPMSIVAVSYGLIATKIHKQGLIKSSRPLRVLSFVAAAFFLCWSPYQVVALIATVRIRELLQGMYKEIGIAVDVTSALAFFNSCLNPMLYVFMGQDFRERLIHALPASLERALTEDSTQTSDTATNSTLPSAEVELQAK
QS inhibitor – blocks AIP-induced quorum sensing reporter in S. aureus; S. aureus RN6390 RNAIII-GFP reporter, flow cytometry 3 h; AID 527; inhibition, % at 2 µM; actives 0.3% (n = 24,000);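 active = share of bacteria positive for the green fluorescent reporter and its mean brightness both inhibited by 50% or more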
LNCaP diff act – promotes differentiation of LNCaP prostate cells | flow cytometry side scatter, 4 d | side scatter shift, % at 10 µM | actives 0.56% (n = 24,000) | AID 795;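 active = side scatter shift above 30%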;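 note: androgen-responsive LNCaP prostate cancer cells in charcoal-stripped serum medium; higher shift means more granular cells and more differentiation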
FPRL1 ligand – ligands of human FPRL1, also counter-screen for FPR ligands; P25090; FPRL1-expressing cells, fluorescent ligand binding inhibition, flow cytometry; inhibition, % (no concentration beside the values); AID 441; actives 0.3% (n = 24,000)
Numbers stand for hits; - = inactive; . = no result shown. Only some compounds are listed: those with a hit (about 1.4% of all), similar ones and a draw of the others. Cut-off read from the data, not from the text of the source, unless noted: active = inhibition above about 30%; inconclusive = no clear call, values can overlap the other calls; inactive = below that.

SMILES	FPR ligand	QS inhibitor	LNCaP diff act	FPRL1 ligand
CCCn1c(=S)[nH]c2cc(C(=O)N3CCN(c4ccccc4OC)CC3)ccc2c1=O	-	66.0	-	-
COc1ccccc1-n1c(CNC(=O)c2ccco2)nnc1SCC(=O)Nc1ccc(F)cc1	47.4	-	-	-
COc1ccc(OC)c(NC(=O)[C@H]2CC=CC[C@H]2C(=O)O)c1	-	-	-	-
COc1ccccc1OCC(=O)Nc1oc(-c2ccccc2)c(-c2ccccc2)c1C#N	.	-	.	.
CCN(CC)CCCNC(=O)c1cc(-c2ccc(Cl)c(Cl)c2)on1	-	-	48.0	-
CC(C)CCOP(=O)(c1ccc(N(C)C)cc1)C(O)c1ccccc1F (stereo not drawn)	-	82.2	-	-
CCCOc1ccc(C2C(C(=O)c3ccc(C)o3)=C(O)C(=O)N2Cc2cccnc2)cc1 (stereo not drawn)	52	-	-	-
CN1CCN(CCCNC(=O)Nc2cccc3ccccc23)CC1	-	-	-	31.9
COc1ccc2c(c1)CCc1c(C(=O)NC3CCCCC3)noc1-2	-	-	-	-
Cc1cccn2c(=O)c3cc(C(=O)NCc4ccccc4)c(=N)n(CCCN4CCOCC4)c3nc12	-	-	58.0	-
CCc1oc2ccccc2c1C(=O)c1cc(Br)c(O)c(Br)c1	-	52.4	-	-
Cc1cc(C)n(-c2nnc(C)n2NS(C)(=O)=O)n1	-	-	-	-
COc1ccc(OC)c(C2C(C(=O)c3cccs3)=C(O)C(=O)N2c2cc(C)on2)c1 (stereo not drawn)	56.2	.	.	-
CCSc1nnc(Cc2cc(=O)[nH]c(=O)[nH]2)n1-c1cc(C)ccc1C	-	-	-	-
Cc1nc(C)c(C(=O)C2=C(O)C(=O)N(CCCn3ccnc3)C2c2ccccc2)s1 (stereo not drawn)	-	-	-	-
c1csc(CCNc2ncnc3sc4c(c23)CCC4)c1	-	66.8	-	-
COc1ccc(NC(=O)CSc2nccn2-c2ccccc2)c(OC)c1	-	-	-	-
Cc1ccc(C(=O)C2=C(O)C(=O)N(CCCn3ccnc3)C2c2ccc(OC(C)C)cc2)o1 (stereo not drawn)	65	.	.	-
CCOc1ccc(C2C(C(=O)c3cccs3)=C(O)C(=O)N2CCCn2ccnc2)cc1 (stereo not drawn)	30	.	.	-
CCN1CCN(c2cc(C)c3cc(NC(=O)c4cnccn4)ccc3n2)CC1	-	-	-	-
COc1ccc(CN(Cc2cc3cc4c(cc3[nH]c2=O)OCO4)C(=O)NC2CCCCC2)cc1	-	-	-	-
Cc1nn(Cc2ccc(F)cc2)c(C)c1NC(=O)c1cc(-c2ccc3c(c2)OCO3)on1	-	-	30	-
COc1cccc(-c2cc(C(F)(F)F)nc(N3CCN(c4ccccc4)CC3)n2)c1	-	-	-	.
O=c1c2nnn(Cc3ccccc3)c2ncn1-c1ccccc1	-	-	-	-
O=C(O)c1ccc2c3c(ncnc13)-c1ccccc1C2=O	-	-	-	-
SMILES	FPR ligand	QS inhibitor	LNCaP diff act	FPRL1 ligand
COc1ccc(OC)c(N(CC(=O)N2CCN(c3cc(Cl)ccc3C)CC2)S(C)(=O)=O)c1	-	-	-	-
Cc1ccc(CNc2nc3ccccc3n3nnnc23)cc1	-	-	35.0	-
Cc1ccc(Cn2nc(C)c(NC(=O)c3cc(-c4ccc5c(c4)OCO5)on3)c2C)cc1	-	-	-	-
CCC(=O)N1CCc2cc(Br)cc(S(=O)(=O)N3CCN(c4ccccn4)CC3)c21	-	-	-	-
COc1cccc2c1C(=O)c1c(O)c3c(c(O)c1C2=O)C[C@@](O)(C(C)=O)C[C@@H]3O[C@H]1C[C@H](N)[C@H](O)[C@H](C)O1	-	-	-	32
Cc1ccc(C)c2[nH]c(=O)c(CN(CCN3CCCC3)C(=O)Nc3cccc(Cl)c3)cc12	-	84.4	73.0	-
Cc1ccc(/C(O)=C2/C(=O)C(=O)N(CCN3CCOCC3)C2c2cccs2)cc1 (stereo not drawn)	-	.	.	-
C=CCOc1ccc(C2C(C(=O)c3ccco3)=C(O)C(=O)N2Cc2cccnc2)cc1 (stereo not drawn)	-	-	-	-
O=S(=O)(NCCc1ccccn1)c1cccs1	-	-	-	-
CCN(CC)CCCNC(=O)c1cc2c(-c3ccc(Cl)cc3)nn(C)c2s1	-	-	52.0	-
COc1cccc(/C(O)=C2/C(=O)C(=O)N(Cc3cccnc3)C2c2ccco2)c1 (stereo not drawn)	34	.	.	-
COCCN1C(=O)C(O)=C(C(=O)c2cccs2)C1c1ccccc1 (stereo not drawn)	60	.	.	-
COC(=O)Cn1c(=O)c2c(nc3n2CC(C)CN3c2ccc(C)c(C)c2)n(C)c1=O (stereo not drawn)	-	-	-	-
O=C(CSc1ncnc2sc3c(c12)CCCCC3)NCc1ccco1	-	-	-	-
CCOC(=O)N1CCC(N2C(=O)c3ccccc3C2Nc2cc(C(=O)OC)cc(C(=O)OC)c2)CC1 (stereo not drawn)	-	-	-	-
CCOc1ccc(C2C(C(=O)c3ccco3)=C(O)C(=O)N2Cc2cccnc2)cc1 (stereo not drawn)	50	.	.	-
CCCCNC(=O)c1sc(=S)n2c1[nH]c(=O)c1ccccc12	89	-	-	-
Cc1cc(N2CCN(C)CC2)nc2ccc(NC(=O)c3ccc(Br)o3)cc12	-	-	35	-
CCC(C)NC(=O)c1cn(C)c(=O)c2cc(OC)c(OC)cc12 (stereo not drawn)	-	-	37.0	-
O=C(C1=C(O)C(=O)N(Cc2ccccc2)C1c1ccncc1)c1ccco1 (stereo not drawn)	32	-	-	-
O=S(=O)(Nc1cccc2ncccc12)c1cccs1	-	-	34.0	39.2
COc1ccc(Cn2c(CCC(=O)NCc3ccco3)nc3cccnc32)cc1	-	-	-	-
CC(C)(C)NC(=O)c1ccc2c(c1)N(CC(=O)N1CCN(c3ccccc3F)CC1)C(=O)C(C)(C)O2	.	-	.	.
CC1(C)S[C@@H]2[C@H](NC(=O)Cc3ccccc3)C(=O)N2[C@H]1C(=O)O	48.4	-	-	-
COc1cccc(C2C(C(=O)OC(C)C)=C(C)Nc3ncnn32)c1 (stereo not drawn)	-	-	-	-
SMILES	FPR ligand	QS inhibitor	LNCaP diff act	FPRL1 ligand
Cc1ccc2[nH]c(=O)c(CN(CCN3CCOCC3)C(=O)Nc3ccc(F)cc3)cc2c1	.	-	.	.
Cc1[nH]n2c(=O)c3c(nc2c1-c1cccc2ccccc12)CCC3	48	.	.	-
CCOC(=O)C1=C(C)N=c2s/c(=C\c3ccncc3)c(=O)n2C1c1ccc2c(c1)OCO2 (stereo not drawn)	-	-	35	-
COc1cccc(Oc2cnc(N)nc2-c2ccc(OC)cc2O)c1	-	61.8	-	-
O=c1c2c(nc3c(-c4ccc(Cl)cc4)c[nH]n13)CCCC2	71	.	.	-
COc1ccc(C2C(C(=O)c3ccco3)=C(O)C(=O)N2Cc2cccnc2)cc1OC (stereo not drawn)	38	.	.	-
CC1(C)CC2(CCO1)OC(=O)CC2C(=O)NCc1ccccc1 (stereo not drawn)	-	-	-	-
